Vaccinia mCherry: qHTS for Stage-Specific Inhibitors of Vaccinia Orthopoxvirus: mCherry Reporter Primary qHTS. Vaccinia virus mCherry reporter infection, fluorescence. Potency, µM (series often up to 36.5 µM), inactives show top-dose activity change, negative = inhibition, actives largely listed as inhibitors. 310,000 tested, 0.63% active; calls by dose curve; tested in A549 cells; note: nearly all actives have a fitted effect of over 35% in size
AMA1 RON2 block: qHTS for Inhibitors of AMA1-RON; Towards Development of Antimalarial Drug Lead: Primary Screen | 360,000 tested, 0.2% active | Potency, µM (highest dose often 58.2 µM), inactives show at the top dose activity change, negative = inhibition, actives largely listed as inhibitors | Plasmodium falciparum AMA1 (3D7) - RON2 peptide interaction | AlphaScreen AMA1-biotinylated RON2 peptide binding;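 note: 0% = vehicle wells and -100% = peptide control; nearly all actives have a fitted effect of over 45% in size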
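AMA1 (3D7) with his tag at 25 nM final met compounds first, then biotinylated RON2 peptide at 25 nM; detection used donor plus acceptor beads, 10 µg/mL apiece, read by AlphaScreen after 30 min at room temperature.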
Pf growth 96h: Primary qHTS for delayed death inhibitors of the malarial parasite plastid, 96 hour incubation; P. falciparum luciferase reporter growth, 96 h; Potency, µM (series often up to 28.7 µM), for inactives: at the highest dose activity change, negative = inhibition, actives largely listed as inhibitors; 320,000 tested, 6.9% active; AID 504834, 2011
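P. falciparum expressing integrated firefly luciferase, in erythrocytes at 2% hematocrit, 0.05% parasitemia, incubated with compounds 96 h at 37 C, 5% CO2. Growth inhibition read as loss of luminescence; two-generation exposure targets delayed-death apicoplast inhibitors.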
Vaccinia Venus: qHTS for Stage-Specific Inhibitors of Vaccinia Orthopoxvirus: Venus Reporter Primary qHTS. Vaccinia virus Venus reporter expression, fluorescence. Potency, µM (highest dose often 36.5 µM), for inactives: at the highest dose activity change, negative = inhibition, most hits filed as inhibitors. 330,000 tested, 0.46% active; calls by dose curve; tested in A549 cells; note: nearly all actives have a fitted effect of over 30% in size
Pf growth 48h: Primary qHTS for delayed death inhibitors of the malarial parasite plastid, 48 hour incubation. P. falciparum luciferase growth in erythrocytes, 48 h. Potency, µM (titrated, usually from 28.7 µM), for inactives: at the top dose activity change, negative = inhibition, usual class: inhibitors. 310,000 tested, 5.9% active
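Compounds are pin-transferred into medium, infected erythrocytes (2% hematocrit, 0.1% parasitemia final) are added, and plates sit one parasite generation at 37 C in 5% CO2. Detection reagent is then added and luminescence measured.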
Active calls of the source: *; i = inactive; ? = inconclusive; · = no result shown; [ ] = remark or other dose. An excerpt weighted towards active compounds, which were near 8.7% of everything screened. Unless noted, calls come from the whole dose curve; as a rule, active = well fitted curve in the direction sought with a large enough effect; inconclusive = small, poorly fitted or top-dose-only effect, or another doubt; inactive = no such curve, though single readings can be large; an effect the other way counts as inactive or inconclusive. Unless noted, % is set by controls: 0 for no effect and ±100 for the full control effect; potency is the fitted concentration of half-maximal effect.

SMILES | Vaccinia mCherry | AMA1 RON2 block | Pf growth 96h | Vaccinia Venus | Pf growth 48h
CN(C)c1ccc(C(=O)Nc2c(C(=O)NC(C)(C)C)oc3ccccc23)cc1 | -12% | · | · | -3% | ·
Cc1ccc2[nH]c(=O)c(-c3nc4ccccn4c3NCc3ccco3)cc2c1 | · | -3% | 4.7µM* | · | 33%
CC(C)(C)C(=O)Nc1ccc2nc(SCC(=O)N3CCCC3)sc2c1 | -6% | · | · | 0% | ·
Nn1c(SCC(=O)Nc2cc(C(F)(F)F)ccc2Cl)nncc1=O | i | 29% | ? | -5% | 12µM*
Cc1cccc(N2CCN(C(=O)COc3ccc4c(C)cc(=O)oc4c3C)CC2)c1C | -26% | -6% | ? | -24% | 12µM*
CC(CC(=O)Nc1ccc(F)cc1)S(=O)(=O)c1cc2c3c(c1)CCN3C(=O)CC2 (configuration not stated) | -10% | · | · | -1% | ·
CCOc1ccc(-c2nc(Cn3c(=O)cc(C)c4c(C)nn(-c5ccc(C)cc5)c43)c(C)o2)cc1 | -6% | · | · | 10% | ·
Cn1nnnc1SCCNCc1cc(Br)ccc1OCc1ccccc1Cl | -24% | · | · | -28% | ·
Clc1ccc2oc(-c3ccccc3)cc(=NCCCN3CCOCC3)c2c1 | -16% | -6% | ? | -18% | 4.7µM*
CCN1CCN(Cc2ccc(NC(=O)c3ccc(C)c(NC(=O)c4nccn4C)c3)cc2C(F)(F)F)CC1 | -10% | 45% | -25% | ? | ?
COc1ccc(-n2sc3ccc(F)cc3c2=O)cc1 | ? | -5% | 144% | ? | 4.1µM*
COc1ccc(OC)c(C2C3=C(N=C4SCC(=O)N42)c2ccccc2CC3)c1 (configuration not stated) | -8%[1.46 µM] | 13% | ? | -9% | ?
CCCC(=O)Oc1ccc(N(C(=O)CCC)S(=O)(=O)c2cccs2)cc1 | -2% | 11% | 0% | -2% | 13%
Cc1ccc2c(C)c(C(=O)Nc3ccc(S(=O)(=O)Nc4onc(C)c4C)cc3)oc2c1 | -5% | -17% | 9.3µM* | 9% | 12%
Cc1ccc(-n2c(SCC(=O)Nc3cc(C)on3)nc3c(c2=O)SC(C)C3)cc1 (configuration not stated) | -10% | -2% | ? | 0% | 0.83µM*
COc1cccc(N2CCN(C(=O)c3cc4c(s3)-c3ccccc3OC4)CC2)c1 | -13% | -13% | 4.1µM* | 7% | -2%
Cc1cc(S(=O)(=O)Nc2ccc3oc4c(c3c2)CCCC4)ccc1Cl | -15% | · | · | 1% | ·
COc1ccc(NC(=O)Nc2ccc(F)cc2)cn1 | · | 27% | 0% | · | 30%
Cc1cc(C)c2nc(-c3cccc(Cl)c3)c(C)c(C(=O)N3CCOCC3)c2c1 | i | 9% | ? | -13% | 12µM*
NC(=O)c1ccccc1OCCOc1ccc(Br)cc1 | -6% | -1% | -65% | ? | 15%
COc1ccc(Cn2nnnc2C(c2ccccc2Cl)N2CCN(C3CCCC3)CC2)cc1 (configuration not stated) | · | -3% | 75% | -16% | 15µM*
Cc1ccc(CC(CC(=O)Nc2cccc(C(F)(F)F)c2)C(=O)O)cc1 (configuration not stated) | · | -5% | 15µM* | · | 46%
CCOc1ccccc1CNC(=O)C1CCN(S(=O)(=O)c2ccc3c(ccn3C)c2)CC1 | -12% | · | · | -10% | ·
Oc1ccc(CNC2CCCCC2)cc1 | · | -1% | · | -4% | 12µM*
CCN(CC)S(=O)(=O)c1ccc2c(c1)c(C(=O)O)cn2C | · | 0% | 6.6µM* | 21% | 8%
SMILES | Vaccinia mCherry | AMA1 RON2 block | Pf growth 96h | Vaccinia Venus | Pf growth 48h
Cn1cccc1Cc1nnc(SCC(=O)Nc2ccccc2F)n1-c1ccc(F)cc1 | -8% | 16% | ? | -8% | 13µM*
CCOC(=O)c1cc2c(C)n(-c3ccc(OCC)cc3)c(C)c2cc(C(=O)OCC)c1=O | -6% | -5% | ? | -6% | ?
CCOC(=O)N/N=C/c1ccccc1OCc1ccc(Cl)cc1 | -13% | -1%[11.6 µM] | 2.1µM* | -21% | 2.9µM*
Cc1cc(N2CCC(C(=O)Nc3ccc(F)cc3C)CC2)n2nc(C)c(-c3ccc(Cl)cc3)c2n1 | 4% | · | · | 3% | ·
Cc1ccccc1CN(C)CC(=O)Nc1ccccc1-c1ccccc1 | -15% | 7% | 9.3µM* | -14% | ?
COc1ccc(-c2nc(C#N)c(NCc3ccco3)o2)cc1 | · | -11% | 39% | · | 110%
COC(=O)C1=C(c2ccc(OC(F)(F)F)cc2)C[C@@H]2CC[C@H]1N2C(=O)NCCOc1ccc(OC)cc1 | ? | -20% | 5.9µM* | ? | ?
Cc1ccc(NC(=O)CCN2CCC(C)CC2)cc1 | i | 8% | 13µM* | 1% | 34%
O=c1cc(-c2ccccc2Cl)oc2c([N+](=O)[O-])c(O)cc(O)c12 | i | 7% | -3% | ? | 11%
CCOc1ccc(CN2CCNC(=O)C2CC(=O)NCCc2ccccn2)cc1 (configuration not stated) | i | 31% | 31% | -5% | 11%
Cc1ccc(C(=O)NCCc2nnc3n2CCN(Cc2ccnc4ccccc24)CC3)c(C)c1 | -13% | · | · | -14% | ·
O=C(NCC(=O)N(Cc1ccco1)C(C(=O)NC1CCCC1)c1cccnc1)c1ccco1 (configuration not stated) | -14% | -7% | · | -4% | ·
COC(=O)c1ccccc1NC(=O)c1cc([N+](=O)[O-])nn1Cc1ccccc1 | · | 11% | 0.66µM* | · | -4%
CCc1cccc(C)c1NC(=O)CN1CCN(Cc2ccccc2Cl)S1(=O)=O | -12% | · | · | 4% | ·
CCC(C)NC(=O)CSc1nc2n[nH]c(C)c2c(=N)n1-c1ccc(C)c(Cl)c1 (configuration not stated) | ? | · | · | -23% | ·
COc1cccc(C(=O)OC(C)CN2CCCC2)c1 (configuration not stated) | -11% | 6% | 4.1µM* | -12% | -4%
Cc1ccc(C(=O)NCCNc2ncc(C(F)(F)F)cc2Cl)cc1[N+](=O)[O-] | ? | 3% | 7.4µM* | -2% | ?
O=c1cc(-c2ccccc2)cc(-c2ccccc2)n1O | 14µM* | 92% | ? | ? | 13µM*
CC1CCC(NC(=O)N(CCCl)N=O)CC1 (configuration not stated) | -8% | 7% | 6.7µM* | -25% | 5.4µM*
COc1cc(CC(=O)OCC(=O)c2c[nH]c3ccccc23)cc(OC)c1OC | · | 4% | 13µM* | · | 4.1µM*
CN(C1=C(NC(=O)c2ccccc2)C(=O)c2ccccc2C1=O)C1CCS(=O)(=O)C1 (configuration not stated) | · | -6% | 5.2µM* | · | 4.7µM*
